Bioassay records as filed in PubChem.
NALP1 yeast inh = NALP1 inhibition; S. cerevisiae NALP1/ASC/caspase-1 growth, X-gal OD620, 72 h; inhibition, % at 10 µM; hit rate 0.61% among 280,000; in the data active = inhibition mostly above about 24%, no sharp cut-off; inactive = mostly below about 32%
NALP3 yeast inh = inhibitors of NALP3 inflammasome in yeast; Yeast reconstituted NLRP3/ASC/caspase-1, beta-gal luminescence, 24 h; inhibition, % at 10 µM; hit rate 0.39% among 330,000;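 active = inhibition of 50% or more; inactive = inhibition below 50%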;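 also: plate controls were induced DMSO wells for no effect and uninduced yeast grown without galactose for full effect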
V-ATPase pHluor = yeast V-ATPase proton transport regulation by pHLuorin | S. cerevisiae, pHLuorin cytosolic pH fluorescence | response, % at 10 µM | hit rate 0.37% among 350,000 | AID 504577; in the data active = response mostly above about 7.3%, no sharp cut-off; inactive = mostly below about 5.4%; also: actives read high
tim23-1 inh = growth inhibitors of tim23-1 mutant yeast; S. cerevisiae tim23-1 growth, BacTiter-Glo luminescence, 24 h; inhibition, % at 20 µM; hit rate 1.3% among 330,000;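 active = growth inhibition of the mutant yeast at or above 50%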;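 also: temperature-sensitive mutant grown at 25 °C; plate controls were DMSO-treated mutant yeast for no effect and medium wells lacking yeast for full effect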
tim10-1 inh = tim10-1 yeast growth inhibition. S. cerevisiae tim10-1 ts strain growth, BacTiter-Glo, 24 h. inhibition, % at 20 µM. hit rate 2.2% among 330,000. AID 463190;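 active = inhibition of at least 40%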;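 also: mutant grown at 25 °C; 0% = DMSO wells with yeast and 100% = wells holding no yeast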
TIM10 inh = growth inhibitors of TIM10 yeast strain. inhibition, % at 10 µM. hit rate 1.4% among 330,000. S. cerevisiae TIM10 strain growth, BacTiter-Glo luminescence, 24 h. AID 463195;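 active = inhibition of 40% or more at the single tested concentration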;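 also: wild-type TIM10 isogenic control strain grown at permissive 25 °C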
tim10 confirm = TIM10 yeast growth inhibition, confirmed; shares compounds with TIM10 inh; S. cerevisiae tim10 strain growth, BacTiter-Glo luminescence, 24 h; inhibition, % at 10 µM; hit rate 63% among 4,600; AID 463215;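 active = inhibition of yeast growth at or above a set limit in either of two replicates at 10 µM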;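 also: this counterscreen used the strain with wild-type TIM10; 0% = yeast with DMSO and 100% = medium wells lacking yeast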
Active calls of the source: *; nt = no result given. An excerpt weighted towards active compounds, which were near 4.2% of everything screened.

SMILES | NALP1 yeast inh | NALP3 yeast inh | V-ATPase pHluor | tim23-1 inh | tim10-1 inh | TIM10 inh | tim10 confirm
CCNC(=S)NN=C1c2ccccc2-c2ccccc21 | 3.3 | 40.5 | -1.2 | 7.5 | 37.3 | 44.1* | 24.5
Cn1c(=O)[nH]c(=O)c2c1nc(N1CCCC1)n2CCCSc1nnnn1-c1ccccc1 | 17.1 | 6.4 | -3.1 | 17.8 | 13.5 | -2.4 | nt
CC(=O)N(C)c1ccc(NC(=S)Nc2cccc3ccccc23)cc1 | 0.8 | 23.3 | -0.6 | 28.6 | 22.8 | 11.5 | nt
O=C1c2cccc(OCC(=O)N3CCCc4ccccc43)c2CCN1Cc1ccc(F)cc1 | 25.0 | 3.3 | -0.6 | 43.3 | 33.9 | 43.1* | -50.2
CC(C)(C)n1cnc2cc(NC(=O)c3ccccc3)ccc21 | 15.3 | 6.0 | 1.4 | 49.4 | -1.1 | 57.9* | 64.3*
O=C1C(=O)N(CCO)C(c2ccccc2)/C1=C(\O)c1ccccc1 (configuration not stated) | 1.7 | 1.8 | -2.0 | -4.3 | 8.3 | 9.3 | nt
CCn1c2ccccc2c2cc(CNCc3ccc(OC)cc3OC)ccc21 | 23.2* | 35.8 | -3.0 | 19.7 | 1.6 | 48.6* | 23.2
COc1cccc(/C=N/n2cnc3cc(C)c(C)cc32)c1OC | nt | 21.7 | 2.4 | 27.2 | 35.1 | 42.3* | 36.3*
CN(CC1COc2ccccc2O1)C(=S)Nc1ccccc1F (configuration not stated) | 30.7 | 31.5 | 0.3 | 42.7 | 27.5 | 41.1* | 25.9
COc1ccc(N2C(=O)CSC2c2ccc3c(c2)OCO3)c(OC)c1 (configuration not stated) | 4.9 | -22.2 | -4.9 | 21.5 | 39.8 | 41.0* | 26.8
Cc1ccc(CNC(=O)c2ccc3c(c2)NC(=O)CS3)cc1 | 0.3 | 2.4 | 1.6 | -15.4 | -39.9 | -43.7 | nt
Cc1c(O)ccc2c3c(c(=O)oc12)CCCC3 | 20.6 | 19.1 | 1.9 | 31.4 | 29.5 | 41.1* | 31.4*
Cc1cc(OCc2nnc(SCC(=O)OC3CCCCC3)o2)ccc1Cl | 5.9 | 4.9 | -4.7 | 0.3 | -3.3 | 4.5 | nt
O=C(Oc1ccc2c3c(c(=O)oc2c1)CCCC3)c1ccco1 | 9.0 | 17.6 | -3.4 | 49.6 | 29.5 | 43.6* | 45.1*
O=C(CCc1nnc2n(Cc3ccccc3Cl)c(=O)c3ccccc3n12)NCCCN1CCOCC1 | 6.6 | 4.1 | -3.7 | 4.3 | 2.9 | 0.2 | nt
Cc1sc(NC(=O)c2ccco2)c(CN2CCN(c3ccc(F)cc3)CC2)c1C | 3.4 | 25.3 | 5.7 | -0.3 | 5.2 | 5.6 | nt
O=C(Nc1ccc(N2CCN(c3ccc(C(F)(F)F)cn3)CC2)nc1)c1cccs1 | 19.4 | -13.0 | 0.8 | -2.3 | -17.3 | -1.5 | nt
O=C1N(c2ccccc2C(F)(F)F)OC1(Cc1ccccc1)c1ccccc1 (configuration not stated) | nt | -45.2 | 0.0 | 23.2 | -38.3 | 8.7 | nt
COC(=O)c1ccc(COc2ccc(/C=C(\C#N)c3nc4ccccc4[nH]3)cc2OC)o1 | -15.6 | 19.1 | -1.9 | 30.6 | 9.1 | 53.5* | 33.3*
COCC(C)n1c(C)cc(C(=O)COC(=O)c2c(C)nn(-c3ccccc3)c2C)c1C (configuration not stated) | 10.3 | 3.6 | -1.3 | 11.2 | 35.2 | 42.7* | -2.1
C=Cn1cc[n+](CC(=O)c2ccc(-c3ccccc3)cc2)c1 | 16.8 | 12.5 | 0.2 | -84.1 | -16.7 | -117.2 | nt
C=CCn1c(O)c(N=Nc2ccccc2O)c2ccccc21 | nt | 37.5 | -83.2 | 48.2 | -15.4 | 49.0* | 64.7*
COc1ccc(OCC(=O)N/N=c2\oc3c(OC)cccc3cc2C(N)=O)cc1 | 4.0 | 22.6 | -9.0 | -13.8 | 1.5 | 3.6 | nt
O=C(/C(=C/c1ccncc1)n1ccnc1)c1ccc(Cl)cc1Cl | -7.4 | nt | -1.2 | nt | nt | nt | nt
Cc1ccc(-n2c(-c3ccccc3)n[nH]c2=S)cc1 | -14.8 | 15.1 | 0.2 | 24.4 | 33.1 | 21.2 | nt
SMILES | NALP1 yeast inh | NALP3 yeast inh | V-ATPase pHluor | tim23-1 inh | tim10-1 inh | TIM10 inh | tim10 confirm
CC1=C(C(=O)Nc2ccccn2)C(c2ccc3c(c2)OCO3)C2=C(CC(C)(C)CC2=O)N1 (configuration not stated) | 8.9 | 7.2 | 2.1 | 9.6 | 22.5 | -0.8 | nt
COc1ccc(C(=O)NCCSCc2ccccc2Cl)cc1OC | 9.9 | 21.4 | 1.9 | 17.6 | -7.0 | -10.2 | nt
CCc1cc(-c2n[nH]c(=S)n2C(C)c2ccccc2)cs1 (configuration not stated) | nt | 0.2 | 0.9 | 39.6 | 26.0 | 41.4* | 19.5
C=CCn1c(C(C)NC(=O)COC)nc2ccccc21 (configuration not stated) | nt | 11.3 | 4.5 | 2.7 | -3.0 | 96.7* | -18.9
COc1ccc(NC(C)C(=O)Nc2cc(C(F)(F)F)ccc2N2CCOCC2)c(OC)c1 (configuration not stated) | 39.4 | 11.0 | 4.9 | 32.8 | 28.4 | 40.6* | 14.6
O=C1C(NS(=O)(=O)c2cccs2)=C(N2CCOCC2)C(=O)c2ccccc21 | 2.8 | -5.5 | -1.2 | 23.4 | 18.8 | 12.4 | nt
CCOC(=O)c1c(C)[nH]c(C(=O)COC(=O)CNC(=O)c2ccc(Cl)cc2Cl)c1C | -5.8 | 5.5 | -2.4 | 1.8 | 8.8 | 0.4 | nt
COc1ccc(NC(=O)c2ccc3c(c2)N(C)CCS3)cc1 | 16.4 | 30.6 | -1.2 | 9.0 | 3.6 | -5.6 | nt
Cc1cc(Nc2ccc(F)c(F)c2)nc(-c2ccccc2O)n1 | -1.0 | -5.0 | 0.6 | -1.1 | 16.9 | 14.2 | nt
CC(C)COc1cc(=O)[nH]c(SCC(C)C)n1 | -3.7 | -40.5 | -3.5 | 8.6 | 36.5 | 45.4* | 39.2*
NC(=S)Nc1nccc(-c2cccs2)n1 | -9.2 | 13.6 | 6.7 | -1.8 | 11.4 | 9.6 | nt
COCCNc1c(-c2ccc(OC)cc2)nc2ccc(Cl)cn12 | 6.2 | 25.7 | -0.5 | 26.4 | 31.1 | 12.4 | nt
Oc1ccc(Br)cc1/C=N/n1c(C2CCCCC2)n[nH]c1=S | -4.9 | 1.6 | -0.3 | 49.8 | -2.6 | 44.4* | 56.5*
Cc1ccc(NC(=O)C2CC(=O)N(C(C)c3ccccc3)C2)cc1 (configuration not stated) | nt | 4.2 | 0.2 | 5.0 | -0.3 | 9.5 | nt
Cc1ccccc1Cn1c(Cc2ccccc2)nc2ccccc21 | 18.4 | -52.0 | -3.1 | 45.7 | 36.3 | 41.8* | 45.2*
COc1ccc(C)cc1NC(=O)Nc1ccccc1 | 10.9 | 37.9 | -0.1 | 24.7 | 28.6 | 20.9 | nt
Cc1cc(-c2ccccc2)n2ncc(-c3ccccc3)c2n1 | 13.0 | 24.4 | 5.0 | 30.7 | 32.3 | -2.1 | nt
CC(C)(C)c1cc(NCc2ccccn2)n2ncc(-c3ccccc3)c2n1 | 0.1 | 28.1 | 0.9 | 43.0 | 28.2 | 51.9* | 42.4*
O=c1[nH]cnc2ncc(-c3ccc(O)cc3)nc12 | nt | 14.1 | 1.5 | 16.0 | 4.2 | 40.7* | -10.2
O=C(CN1CCN(c2nc(-c3ccc(Cl)cc3)cs2)CC1)NCc1ccco1 | 29.0 | 9.6 | -2.3 | 23.2 | 20.3 | 41.8* | 28.9*
